Many of the other results were omitted from the sample, so the strongest signals are more common in it than they were.
How the values were obtained:
Experiment in all cases: glycan array binding signal (z-score within array); higher = stronger binding
Settings in all cases: glycan notation: IUPAC condensed, linker removed
[1] = target: Fuc(a1-2)Gal(b1-3)GalNAc(b1-3)Gal
In short: (§1)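 Glycan array data came from 3228 arrays in the Consortium for Functional Glycomics database, and only arrays with an available protein sequence were kept. Glycan names were put into IUPAC-condensed notation, and columns mapping to the same glycan were averaged. The binding signal is a within-array Z-score, averaged across arrays of one protein sequence run at different concentrations or buffers and across linkers. A negative Z-score can be read as non-binding.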

[2] = target: Fuc(a1-2)[Gal(a1-3)]Gal(b1-4)Glc
In short: as §1

[3] = target: Fuc(a1-2)[GalNAc(b1-3)]Gal
In short: as §1

[4] = target: Fuc(a1-3)[Gal3S(b1-4)]GlcNAc6S
In short: as §1

Gal(a1-3)Gal(b1-4)Glc = target: Gal(a1-3)Gal(b1-4)Glc
In short: as §1

[5] = target: Gal(a1-3)Gal(b1-4)[Fuc(a1-3)]GlcNAc
In short: as §1

[6] = target: Gal(b1-3)[GlcNAc(b1-6)]GalNAc
In short: as §1

Gal(b1-4)Glc6S = target: Gal(b1-4)Glc6S
In short: as §1

[7] = target: Gal(b1-4)GlcNAc(b1-3)Gal(b1-4)GlcNAc
In short: as §1

[8] = target: Gal3S(b1-4)[Fuc(a1-3)]Glc
In short: as §1

Gal3S4S(b1-4)GlcNAc = target: Gal3S4S(b1-4)GlcNAc
In short: as §1

Gal3S6S(b1-4)GlcNAc6S = target: Gal3S6S(b1-4)GlcNAc6S
In short: as §1

Gal6S(b1-4)GlcNAc6S = target: Gal6S(b1-4)GlcNAc6S
In short: as §1

Man(a1-3)[Man(a1-6)]Man = target: Man(a1-3)[Man(a1-6)]Man
In short: as §1

[9] = target: Man(a1-3)[Man(a1-6)]Man(b1-4)GlcNAc(b1-4)GlcNAc
In short: as §1

[10] = target: Neu5Ac(a2-3)Gal(b1-3)GalNAc6S
In short: as §1

[11] = target: Neu5Ac(a2-3)Gal(b1-3)GlcNAc6S
In short: as §1

[12] = target: Neu5Ac(a2-3)Gal(b1-4)GlcNAc6S
In short: as §1

[13] = target: Neu5Ac(b2-6)Gal(b1-4)GlcNAc
In short: as §1

[14] = target: Neu5Gc(a2-3)Gal(b1-4)[Fuc(a1-3)]GlcNAc
In short: as §1

[15] = target: Neu5Gc(a2-6)Gal(b1-4)GlcNAc
In short: as §1

[16] = target: Fuc(a1-2)Gal(b1-4)GlcNAc(b1-3)Gal(b1-4)GlcNAc(b1-3)Gal(b1-4)GlcNAc
In short: as §1

Fuc(a1-2)Gal6S(b1-4)Glc = target: Fuc(a1-2)Gal6S(b1-4)Glc
In short: as §1

[17] = target: Fuc(a1-2)[Gal(a1-3)]Gal(b1-4)GlcNAc
In short: as §1

Fuc(a1-3)GlcNAc = target: Fuc(a1-3)GlcNAc
In short: as §1

[18] = target: Fuc(a1-3)[Gal(b1-4)]GlcNAc6S
In short: as §1

Gal(b1-3)Gal = target: Gal(b1-3)Gal
In short: as §1

[19] = target: Gal(b1-3)[Fuc(a1-4)]GlcNAc(b1-3)Gal(b1-4)[Fuc(a1-3)]GlcNAc
In short: as §1

[20] = target: Gal(b1-4)GlcNAc(b1-3)Gal(b1-4)Glc
In short: as §1

[21] = target: Gal(b1-4)GlcNAc(b1-3)Gal(b1-4)[Fuc(a1-3)]GlcNAc(b1-3)Gal(b1-4)[Fuc(a1-3)]GlcNAc
In short: as §1

[22] = target: Gal(b1-4)GlcNAc(b1-3)[GlcNAc(b1-6)]Gal(b1-4)GlcNAc
In short: as §1

Gal3S(b1-4)Glc = target: Gal3S(b1-4)Glc
In short: as §1

GalNAc(b1-3)Gal = target: GalNAc(b1-3)Gal
In short: as §1

GalNAc(b1-4)GlcNAc = target: GalNAc(b1-4)GlcNAc
In short: as §1

Kdn(a2-3)Gal(b1-3)GlcNAc = target: Kdn(a2-3)Gal(b1-3)GlcNAc
In short: as §1

[23] = target: Man(a1-3)[Man(a1-6)]Man(a1-6)[Man(a1-2)Man(a1-3)]Man(b1-4)GlcNAc(b1-4)GlcNAc
In short: as §1

[24] = target: Neu5Ac(a2-3)Gal(b1-3)[Fuc(a1-4)]GlcNAc
In short: as §1

[25] = target: Neu5Ac(a2-3)Gal(b1-4)GlcNAc(b1-3)Gal(b1-3)GlcNAc
In short: as §1

[26] = target: Neu5Ac(a2-3)Gal6S(b1-4)[Fuc(a1-3)]GlcNAc
In short: as §1

Neu5Ac(a2-3)GalNAc = target: Neu5Ac(a2-3)GalNAc
In short: as §1

[27] = target: Neu5Ac(a2-6)Gal(b1-4)GlcNAc(b1-2)Man(a1-6)[Gal(b1-4)GlcNAc(b1-2)Man(a1-3)]Man(b1-4)GlcNAc(b1-4)GlcNAc
In short: as §1

[28] = target: Neu5Ac(a2-6)Gal(b1-4)GlcNAc(b1-3)Gal(b1-4)[Fuc(a1-3)]GlcNAc(b1-3)Gal(b1-4)[Fuc(a1-3)]GlcNAc
In short: as §1

[29] = target: Neu5Ac(a2-8)Neu5Ac(a2-8)Neu5Ac
In short: as §1

B1: Mcg Light Chain Dimer (Homo sapiens), Q6PIK1 (protein)
chain: MAGFPLLLTLLTHCAGSWGQSLLTQPPSVSGTPGQRVTISCSGSSSNIGINYVYWYQQIPGTAPKLLISTNDQRPSGVPDRFSGSKSGTSASLAIGGLRSEDEAHYYCAAWDDSMSGPGYAFGTGTKVTVLRQPKANPTVTLFPPSSEELQANKATLVCLISDFYPGAVTVAWKADGSPVKAGVETTKPSKQSNNKYAASSYLSLTPEQWKSHRSYSCQVTHEGSTVEKTVAPTECS
[1]
  glycan array binding signal (z-score): -0.611
[2]
  glycan array binding signal (z-score): -1.02
[3]
  glycan array binding signal (z-score): 0.344
[4]
  glycan array binding signal (z-score): 4.13
Gal(a1-3)Gal(b1-4)Glc
  glycan array binding signal (z-score): -1.04
[5]
  glycan array binding signal (z-score): 0.315
[6]
  glycan array binding signal (z-score): -0.568
Gal(b1-4)Glc6S
  glycan array binding signal (z-score): 0.905
[7]
  glycan array binding signal (z-score): -0.321
[8]
  glycan array binding signal (z-score): -0.54
Gal3S4S(b1-4)GlcNAc
  glycan array binding signal (z-score): 3.63
Gal3S6S(b1-4)GlcNAc6S
  glycan array binding signal (z-score): 5.67
Gal6S(b1-4)GlcNAc6S
  glycan array binding signal (z-score): 0.505
Man(a1-3)[Man(a1-6)]Man
  glycan array binding signal (z-score): -1.04
[9]
  glycan array binding signal (z-score): -0.305
[10]
  glycan array binding signal (z-score): 2.88
[11]
  glycan array binding signal (z-score): 1.73
[12]
  glycan array binding signal (z-score): 2.96
[13]
  glycan array binding signal (z-score): -0.955
[14]
  glycan array binding signal (z-score): 1.2
[15]
  glycan array binding signal (z-score): 0.325

B2: Angptl4 (Homo sapiens), Q9BY76 (protein)
chain: MSGAPTAGAALMLCAATAVLLSAQGGPVQSKSPRFASWDEMNVLAHGLLQLGQGLREHAERTRSQLSALERRLSACGSACQGTEGSTDLPLAPESRVDPEVLHSLQTQLKAQNSRIQQLFHKVAQQQRHLEKQHLRIQHLQSQFGLLDHKHLDHEVAKPARRKRLPEMAQPVDPAHNVSRLHRLPRDCQELFQVGERQSGLFEIQPQGSPPFLVNCKMTSDGGWTVIQRRHDGSVDFNRPWEAYKAGFGDPHGEFWLGLEKVHSITGDRNSRLAVQLRDWDGNAELLQFSVHLGGEDTAYSLQLTAPVAGQLGATTVPPSGLSVPFSTWDQDHDLRRDKNCAKSLSGGWWFGTCSHSNLNGQYFRSIPQQRQKLKKGIFWKTWRGRYYPLQATTMLIQPMAAEAAS
[1]
  glycan array binding signal (z-score): 5.26
[16]
  glycan array binding signal (z-score): 0.616
Fuc(a1-2)Gal6S(b1-4)Glc
  glycan array binding signal (z-score): -0.253
[17]
  glycan array binding signal (z-score): 0.087
Fuc(a1-3)GlcNAc
  glycan array binding signal (z-score): -0.446
[18]
  glycan array binding signal (z-score): -0.527
[5]
  glycan array binding signal (z-score): -0.522
Gal(b1-3)Gal
  glycan array binding signal (z-score): 0.531
[19]
  glycan array binding signal (z-score): -0.192
[6]
  glycan array binding signal (z-score): -0.215
[20]
  glycan array binding signal (z-score): -0.407
[21]
  glycan array binding signal (z-score): 3.98
[22]
  glycan array binding signal (z-score): -0.27
Gal3S(b1-4)Glc
  glycan array binding signal (z-score): -0.052
GalNAc(b1-3)Gal
  glycan array binding signal (z-score): -0.523
GalNAc(b1-4)GlcNAc
  glycan array binding signal (z-score): -0.398
Kdn(a2-3)Gal(b1-3)GlcNAc
  glycan array binding signal (z-score): 0.691
[23]
  glycan array binding signal (z-score): 5.32
[11]
  glycan array binding signal (z-score): 7.07
[24]
  glycan array binding signal (z-score): -0.272
[25]
  glycan array binding signal (z-score): -0.262
[26]
  glycan array binding signal (z-score): -0.53
Neu5Ac(a2-3)GalNAc
  glycan array binding signal (z-score): -0.954
[27]
  glycan array binding signal (z-score): 4.1
[28]
  glycan array binding signal (z-score): 0.162
[29]
  glycan array binding signal (z-score): -0.016

Source: the supplement of paper PMC8728848
